Bioassay records deposited in PubChem by National Center for Advancing Translational Sciences (NCATS).
Vif-A3G inh – qHTS for Inhibitors of Vif-A3G Interactions: qHTS | 0.076% of 410,000 active | DNA dC->dU-editing enzyme APOBEC-3G (Homo sapiens), Q9HC16 | AID 602310, 2012 | HeLa A3G-eYFP + Vif (tagged APOBEC3G with the HIV-1 protein that degrades it), YFP fluorescence, overnight | Potency, µM (highest dose often 46.1 µM), hits mostly inhibitors; also: nearly all actives have a fitted effect of over 60% in size
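HeLa cells stably expressing Vif and C-terminally eYFP-tagged A3G, seeded overnight at 37 deg C, then exposed to compound by pintool overnight at 37 deg C. Rise in yellow fluorescence (Ex 488/Em 500-530, Acumen) marks blocked Vif-driven A3G degradation.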
VDR inhibitor – Inhibitors of the vitamin D receptor (VDR): qHTS | Vitamin D3 receptor (Homo sapiens), P11473 | VDR-SRC2-3 peptide fluorescence polarization, 2 h | Potency, µM, most hits filed as inhibitors | 0.93% of 400,000 active | AID 504847, 2011
Target sequence (P11473 whole entry, looked up): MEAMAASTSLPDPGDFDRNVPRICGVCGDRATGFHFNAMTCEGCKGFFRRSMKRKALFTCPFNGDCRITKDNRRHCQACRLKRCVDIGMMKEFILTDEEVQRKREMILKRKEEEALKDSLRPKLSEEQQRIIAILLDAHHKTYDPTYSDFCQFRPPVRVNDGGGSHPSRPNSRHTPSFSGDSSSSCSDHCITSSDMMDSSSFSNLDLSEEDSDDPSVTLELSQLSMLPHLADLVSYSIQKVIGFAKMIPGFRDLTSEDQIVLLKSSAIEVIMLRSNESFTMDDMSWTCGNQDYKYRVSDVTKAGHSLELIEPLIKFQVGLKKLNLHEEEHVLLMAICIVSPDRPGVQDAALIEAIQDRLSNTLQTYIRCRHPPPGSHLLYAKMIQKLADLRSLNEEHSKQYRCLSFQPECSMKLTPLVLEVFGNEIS
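Compounds are added to VDR with labelled SRC2-3 coactivator peptide and held 2 h at room temperature. Inhibition of the VDR–peptide interaction is then read as a change in fluorescence polarization.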
TrxR1 substrate – qHTS Assay for Substrates of Mammalian Selenoprotein Thioredoxin Reductase 1 (TrxR1): qHTS. 0.01% of 390,000 active. Potency, µM (top dose mostly 114 µM). Thioredoxin reductase 1, cytoplasmic (Rattus norvegicus), O89049. purified TrxR1 substrate turnover, NADPH consumption readout; also: nearly all actives have a fitted effect of over 50% in size
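Rat TrxR1, dispensed at 90 nM, was prereduced with 400 uM NADPH (final) for 5 min at ~22 deg C, then incubated with compound 15 min before 400 uM selenite. A first-read NADPH fluorescence drop versus no-compound background flagged substrates.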
rTrxR1 inhibitor – qHTS Assay for Inhibitors of Mammalian Selenoprotein Thioredoxin Reductase 1 (TrxR1): qHTS | recombinant rTrxR1, NADPH fluorescence consumption, selenite substrate | 1% of 390,000 active | AID 588453, 2011 | Potency, µM (series often up to 114 µM), actives largely listed as inhibitors; also: nearly all actives have a fitted effect of over 65% in size
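Rat TrxR1 (90 nM in the dispensed reagent) was pre-reduced with 400 uM NADPH for 5 min at room temperature, then incubated with compound for 15 min. After 400 uM selenite was added, NADPH fluorescence (Ex 340/Em 450 nm) was followed for 8 min.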
Vif-APOBEC3F blk – qHTS for Inhibitors of Vif-A3F Interactions: qHTS | HeLa A3F-eYFP + Vif (tagged APOBEC3F with the HIV-1 protein that degrades it), YFP fluorescence increase | Potency, µM (series often up to 46.1 µM) | 0.2% of 390,000 active; also: nearly all actives have a fitted effect of over 65% in size
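HeLa cells stably expressing Vif plus C-terminally eYFP-tagged A3F were seeded, incubated overnight at 37 deg C, dosed with compound, incubated overnight again at 37 deg C. Yellow fluorescence (Ex 488/Em 500-530) reported blocked Vif-mediated A3F-eYFP degradation.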
A number is an active result; i = inactive; ? = inconclusive; nt = not tested or not shown; ! = a repeat was not active; [ ] = dose if it differs, or a comment. Rows were chosen to be rich in hits. Some 1.8% of all compounds tested hit in one or more screens of this group. Calls follow the shape of the dose curve; as a rule, active = well fitted curve in the direction sought with a large enough effect; inconclusive = small, poorly fitted or top-dose-only effect, or another doubt; inactive = no such curve, though single readings can be large; an effect the other way counts as inactive or inconclusive.

SMILES | Vif-A3G inh | VDR inhibitor | TrxR1 substrate | rTrxR1 inhibitor | Vif-APOBEC3F blk
CCOCCCNC(=O)Cn1ncc2c([nH]c3ccccc32)c1=O | i | i | i | i | i
COc1ccc(OC)c(C2NC(=O)c3sc(=S)n(-c4ccccc4)c3N2)c1 (centres undefined) | i | 89µM | i | i | i
CCN1CCN(C(c2cccc(F)c2)c2c(O)cc(C)n(CCOC)c2=O)CC1 (centres undefined) | i | i | i | 11.2µM | i
O=C(O)CCCC/C=C(\c1ccccc1)c1cccnc1 | nt | i | nt | nt | nt
Cc1ccc(C(=O)CCS(=O)(=O)c2ccc(Br)cc2)cc1 | i | i | i | 0.501µM | i
C=CCSc1nc(-c2ccccc2)c(C#N)c(=O)[nH]1 | i | i | i | i | i
CC(C)(C)n1ncc2c(=O)n(Cc3ccc(-c4ccccc4C#N)cc3)cnc21 | i | nt | nt | nt | nt
Cc1ccc(NC(=O)C(=Cc2ccc(C(=O)O)cc2)C(=O)Nc2ccc(C)cc2C)c(C)c1 | ? | 25µM | i | i | i
COc1cccc(N(C(=O)CCl)C(C(=O)NCCc2ccccc2)c2cccs2)c1 (centres undefined) | i | i | i | 14µM | i
Cc1ccc(/C=N/NC(=O)c2cc(C)oc2C)cc1 | 7.9µM | i | i | i | i
Cn1c(=O)n(CCc2ccccc2)c(=O)c2c1nc1n2CCN1c1ccc(Cl)cc1 | i | i | i | i | i
CCCCn1c(=O)[nH]c(=O)c2c1nc(Cn1ncc(Cl)c(Cl)c1=O)n2CCC | i | ? | i | 50.1µM | i
O=C(CCl)N(c1ccccc1)c1c[nH]c2ccccc12 | ? | i | i | 2.2µM | i
CCCCn1c(N)c(C(=S)NC(=O)CC(C)C)c(=O)n(C)c1=O | i | i | i | 56.2µM | i
COC(=O)c1cc(=O)c(O)c2c(O)c(O)ccc2c1 | nt | 22.4µM | nt | nt | nt
COc1ccccc1S(=O)(=O)N1CCN(c2nc(-c3cccs3)nc3ccccc23)CC1 | nt | i | i | i | nt
C/C=C\C(=O)Nc1cccc(C2=NOC3(C2)C[C@@H](C(N)=O)N(C(=O)C2(C)CC2)C3)c1 (some centres undefined) | i | i | i | i | i
O=C1COc2ccc(C(=O)NC3CC3)cc2N1 | i | i | i | i | i
COc1ccc(C(=O)NCS(=O)(=O)c2ccc(C)cc2)cc1 | i | i | i | 28.2µM | i
CC(C)C[C@@H](/C=C/S(C)(=O)=O)NC(=O)[C@H](CC(C)C)NC(=O)[C@H](CC(C)C)NC(=O)OCc1ccccc1 | nt | i | nt | nt | nt
CCOC(=O)N1CCN(/[N+]([O-])=N/Oc2ccc([N+](=O)[O-])cc2[N+](=O)[O-])CC1 | ? | 44.7µM | i | 6.7µM | nt
Cc1ncc(CO)c(/C=N/NC(=S)Nc2cccc(Cl)c2)c1O | i | 79.4µM | i | i | i
Clc1ccc(-n2nnnc2Sc2ncnc3sccc23)cc1 | ? | 79.4µM | i | ? | i
COc1ccc(C(=O)N/N=C/c2sc(=O)n(Cc3cccc(C(=O)O)c3)c2Cl)cc1 | i | i | i | 79µM | i
C=C1C(=O)OC2CC1C(OC(C)=O)CC(C)=CCCC(C)=CCC[C@@]2(C)O (some centres undefined) | nt | 35.5µM | nt | nt | nt
SMILES | Vif-A3G inh | VDR inhibitor | TrxR1 substrate | rTrxR1 inhibitor | Vif-APOBEC3F blk
Cc1cc(C)n(-c2cc(C(=O)O)cc(C(=O)O)c2)n1 | i | i | i | i | i
CCCCn1c(=O)[nH]c(=O)c2c1nc(CN1C(=O)c3ccccc3S1(=O)=O)n2CCC | i | i | i | i | i
Cc1cccc(NC(=O)CSc2ccc(-c3ccco3)nn2)c1C | i | i | i | 13µM | i
O=C(O)/C=C/c1ccc([N+](=O)[O-])o1 | i | i | i | 10µM | i
O=C(CCl)c1ccc2c(c1)CCN2C(=O)C1CCCCC1 | i | 44.7µM | i | ? | i
CCOC(=O)N1CCN(S(=O)(=O)c2ccc(C(=O)Nc3sc4c(c3C(=O)OC)CCN(C)C4)cc2)CC1 | ? | i | i | i | ?
CCOc1ccccc1NC(=O)c1nc(SCc2ccccc2F)ncc1Cl | i | nt | i | i | nt
COC(=O)C(CC(=O)c1ccc(Br)cc1)n1nc(C)cc1C (centres undefined) | i | ? | i | 8.9µM | i
Cc1ccc(C2=NN=C(NC(=O)C(F)(F)F)SC2)cc1 | i | 50µM | i | i | i
COc1cc(/C=C/c2ccc3ccccc3n2)cc(OC)c1OC | ? | nt | i | i | nt
Cn1ncc(S(=O)(=O)Cc2ccccc2)c(Br)c1=O | nt | ? | i | 0.947µM | nt
S=P(c1ccc(N2CCOCC2)cc1N1CCOCC1)(N1CCOCC1)N1CCOCC1 | i | 79.4µM | i | i | i
COc1ccc(C(=O)/C=C/c2cn(CC(O)CN3CCN(C)CC3)c3ccccc23)cc1OC (centres undefined) | i | i | i | i | ?
COc1ccc(/C(C)=N/NC(=O)CNC(=O)c2cccnc2)cc1 | i | i | i | i | i
Oc1ccc(CN2CCN(c3ccccc3)CC2)c2cccnc12 | i | i | i | ? | i
Cc1cc([N+](C)(C)C)cc(C)c1/C=C/c1ccnc2ccccc12 | i | nt | i | i | nt
O[C@@H]1CO[C@H]2C1OC[C@@H]2O (some centres undefined) | nt | i | nt | nt | nt
COc1ccc(CCN(Cc2cc3ccc(C)cc3n3nnnc23)C(C)=O)cc1OC | i | 40µM | i | i | i
O=[N+]([O-])c1cc2cccnc2c2ncccc12 | i | i | i | i | ?
CCCc1ccc(C2=Nn3c(nnc3C(C)C)SC2)cc1 | i | 79.4µM | i | i | i
Cc1c(CC(=O)NCc2ccccc2Cl)c(=O)oc2cc(O)ccc12 | i | i | i | ? | i
Cc1[nH]n(-c2ccccc2)c(=S)c1C=Nc1cccc([N+](=O)[O-])c1 | i | 22µM | i | ? | i
O=C(Nc1ccccc1)Nc1ccc(O)c2ccccc12 | i | 50µM | i | i | i
CC(=O)Oc1ccc2c(c1OC(C)=O)OCC1(O)Cc3c(cc(OC(C)=O)c(OC(C)=O)c3OC(C)=O)C21 (centres undefined) | nt | i | nt | nt | nt
O=C(NCCc1ccccc1)c1ccc2c(=O)[nH]c3c(C(=O)NCC4CCCO4)sc(=S)n3c2c1 (centres undefined) | i | 79µM | i | i | i
SMILES | Vif-A3G inh | VDR inhibitor | TrxR1 substrate | rTrxR1 inhibitor | Vif-APOBEC3F blk
COc1cc(C=C2C(=O)OC(c3ccccc3)OC2=O)cc(Br)c1O (centres undefined) | i | i | i | ? | i
CC(C)c1nnc2n1N=C(c1ccc(Cl)cc1)CS2 | i | i | i | i[11.4 µM] | i
Cc1ccc(C(=O)Nc2sc(C)c(C)c2C(=O)c2ccccc2)cc1 | i | 44.7µM | i | i | i
O=[N+]([O-])c1ccccc1S(=O)(=O)NCc1ccccn1 | i | nt | i | i | nt
Cc1oc2ccc(O)c(CN(C)Cc3ccccc3)c2c1C(=O)Nc1cccc(Cl)c1C | i | i | i | i | i
O=C(CNC(=O)C1CCCCC1)OCc1ccccc1 | i | i | i | i | nt
